This passage reports Potency results from PubChem BioAssay AID1347428 (National Center for Advancing Translational Sciences (NCATS), 2020).

Structures are written as SMILES. The whole screen tested about 91,000 compounds, of which about 290 (0.32%) were called active. About 7% were inconclusive and are not listed. The call rests on the fitted dose curve; in most records, active means well fitted inhibition curve with a large enough effect; inconclusive means small, poorly fitted or top-dose-only effect; inactive means no such curve, though single readings can be large or run the other way. Shown is part of a subset that was picked to be rich in actives. Where a call stands in place of a potency, no number is given.
Potency means the concentration at half of the fitted maximal effect.

Sequence of Single-stranded DNA cytosine deaminase (Homo sapiens) (Q9GZX7 whole entry, looked up): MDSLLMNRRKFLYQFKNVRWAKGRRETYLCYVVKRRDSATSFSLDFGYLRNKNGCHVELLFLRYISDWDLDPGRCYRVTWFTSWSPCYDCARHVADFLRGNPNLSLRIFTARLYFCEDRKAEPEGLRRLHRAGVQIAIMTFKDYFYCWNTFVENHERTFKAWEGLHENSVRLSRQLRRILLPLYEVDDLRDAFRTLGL

In this assay the target is Single-stranded DNA cytosine deaminase (Homo sapiens) (UniProt Q9GZX7). As to the kind of experiment: Primary qHTS assay for inhibitors of Activation Induced Cytidine Deaminase (AID): AID signal. Further: nearly all actives have a fitted effect of over 25% in size. The note with it: AID deamination FRET fluorescence, UDG-coupled, 4 h; series mostly up to 115 µM. From the text:
Assay Provider (PI) Patricia Gearhart Ph.D.
National Institute on Aging
National Institute of Health (NIH), Bethesda, MD
Assay Provider (PI) Rahul Kohli Ph.D.
Perelman School of Medicine
University of Pennsylvania, Philadelphia, PA
Activation-Induced Deaminase (AID) is a cytosine deaminase which converts cytosine into uracil within stretches of ssDNA. The presence of uracil in DNA initiates a cascade of mutagenic DNA repair to introduce point mutations and DNA double strand breaks. Specific targeting of AID to the immunoglobulin heavy chain loci (Igh) promotes mutagenesis in the antibody variable region for somatic hypermutation (SHM) or switch regions leading to class switch recombination (CSR). However, AID also plays a role in accumulating unnecessary mutations across the genome. Mis-targeting of AID results in the initiation of tumor development and leads to greater drug resistance among cancer cells when continually expressed. To identify an AID inhibitor, a small molecule library will be screened in collaboration with NCATS core facility at NIH. To confirm biological function, inhibitors will be examined in an in vitro murine B-cell activation assay and subsequent secondary validation screens. Top molecules will be further screened to identify inhibitory efficacy against a wild type primary splenocytes assay. Using these approaches, we hope to identify a small molecule with great efficacy and low toxicity for use as a molecular probe to further characterize AID's intricacies, or even as a therapeutic.
A FRET based analysis of cytosine deamination, was developed to identify potential inhibitors of AID catalytic activity. This screen has two signal output, Read 1 evaluates the AID inhibition response. The second readout (Read 2) evaluates UDG response and is uses as a counterscreen to exclude false positive inhibitors. Inhibition in AID and inactivity in the UDG signal is the desired outcome for this assay.
SEQUENCE No. (e.g., 1, 2, 3, etc.); […] (e.g., Cells, Incubation, Reagent, etc.); VALUE; DESCRIPTION
1a; Reagent; 3 uL; [4/3x] 1 uM AID/2.67 U/mL UDG
1b; Reagent; 3 uL; 2 U/mL UDG
1c; Reagent; 3 uL; 1 uM AID
2a; Compound; 46 nL; Follow-up plates (0.64 uM - 10 mM)
2b; Control; 46 nL; ATA ([…] - 10 mM)
3; Time; 10 min; incubation at room temperature
5; Time; 4 hr; incubation at room temperature
6; Reagent; 4 uL; [2x] 250 mM NaOH
7; Time; 15 sec; centrifuge at 1000 rpm
8; Time; 30 min; incubation at room temperature
9a; Detection; fluorescence (Read 1: AID); EnVision (PerkinElmer) plate reader, 540 excitation and 590 emission filters
9b; Detection; fluorescence (Read 2: UDG); EnVision (PerkinElmer) plate reader, 560 excitation and 665 emission filters
NOTES (numbers refer to sequence above)
1a; Reagents were dispensed in a medium-binding black solid-bottom Greiner plates (789176F) using a BioRptr liquid dispenser. Dispense 3 uL of [4/3x] 1 uM AID (provided by Kohli lab) and [4/3x] 2 U/mL UDG (NEB M0280L) into columns 1, 2, 5 to 48.
1b; Dispense 3 uL of [4/3x] 2 U/mL UDG into column 3.
1c; Dispense 3 uL of [4/3x] 1 uM AID into column 4.
2a; Compound (7-points [uM] (0.64; 3.2; 16; 80; 400; 2,000; 10,000; 20,000) double pin-transferred (Dip Factor = 2) using the Kalypsys (Wako USA) pintool equipped with a 1536 pinhead for a final concentration range of 7.32 nM - 114 uM.
2b; 10 mM Aurintricarboxylic Acid (Sigma A1895) (ATA, 8-point, n = 2, 1:2.5 dilution in column 2) double pin-transferred (Dip Factor = 2) using the Kalypsys (Wako USA) pintool equipped with a 1536 pinhead for a [final] range of 186 nM - 114 uM.
3; Room temperature incubation.
4; Dispense 1 uL of substrate mixture from the Kohli lab [4x] […] DJC20 and [4x] 250 nM DJC23 into columns 1 to 48 .
5; Room temperature incubation.
6; Dispense 4 uL of substrate mixture [2x] 250 mM NaOH into columns 1 to 48.
7; Centrifugation step to remove bubbles.
8; Room temperature incubation
9a; Fluorescence signal (column label AID) was read using the EnVision plate reader. […]
For `COc1cc(C(=O)NC2CCOC2=O)cc(OC)c1OC` (stereo not drawn), the Potency result was “inactive”. The result for `Cc1noc(C)c1COc1cccc(C(=O)Nc2ccc(S(=O)(=O)NCc3ccco3)cc2)c1` reads “inactive”; that for `CCc1ccc(CCC(=O)NC)cc1`, “inactive”. The result for `Cc1ccc(-c2cc3ccccc3n2C)cc1` reads “inactive”; that for `COc1ccc(-c2cc3c(=O)n(CC(=O)NCc4cccc(Br)c4)ncn3n2)cc1`, “inactive”; that for `O=C(O)Cn1cccc(C(F)(F)F)c1=O`, “inactive”. The result for `COc1cc(C2SCCS2)ccc1OC(=O)c1ccc2c(c1)NC(=O)CS2` reads “inactive”; that for `Cc1c(C)n(Cc2ccc(Cl)cc2)c2ccc(C(=O)N3CCN(c4ccccc4F)CC3)cc12`, “inactive”; that for `CCCCn1nc(C(=O)Nc2cccc(C(=O)NC3CC3)c2)c2ccccc2c1=O`, “inactive”. For `CCn1c(SC(C)c2nnc(-c3ccccc3)o2)nc2ccccc2c1=O` (stereo not drawn), the Potency entry was “inactive”. To `COc1ccccc1N1CCN(CCCNC(=O)c2cnn(-c3ccccc3Cl)c2C2CCN(C(=O)OC(C)(C)C)CC2)CC1` belongs “inactive”; to `COc1ccc(C2Nc3ccccc3C(=O)N2c2ccc(C)cc2)cc1CN1CCOCC1` (stereo not drawn), “inactive”. To `CC(=O)c1ccc(NC(=O)NCCCN(C)CC(F)(F)F)cc1` belongs “inactive”; to `CCCCCCCCS(=O)(=O)CCCCCCC(=O)O`, “inactive”. The result for `Cc1cc(C)c(NC(=O)C(C)Oc2ccc(C#N)cc2)c(C)c1` (stereo not drawn) reads “inactive”; that for `COc1ccc(-c2cc(COC(=O)Cc3cccc(F)c3)on2)cc1`, “inactive”; that for `COc1ccc(OC)c(-n2cnc3c2NC(=O)CC3c2ccsc2)c1` (stereo not drawn), “inactive”. Consider `CSc1ccc(C)c(C(=O)NCC2CC2)c1`, for which the Potency result was “inactive”.

With `Cc1cc(Nc2ccccc2)n2nc(Cc3ccc(Cl)cc3)nc2n1`, the Potency result is “inactive”.

On to `O=C(COC(=O)CC12CC3CC(CC(C3)C1)C2)Nc1ccc([N+](=O)[O-])cc1C(F)(F)F`, for which the Potency entry was “inactive”.

For the compound `CCCc1cc(=O)oc2cc(OS(=O)(=O)c3cccc(C#N)c3)ccc12`, the Potency entry is “inactive”. Regarding `CCOC(=O)C1CCN(C(=O)COC(=O)c2cn(-c3ccccc3)nc2-c2ccc(Cl)cc2)CC1`, the Potency result is “inactive”. To `CCn1c(C)cc(/C=C(\C#N)c2ccc(Br)cc2)c1C` belongs “inactive”; to `COC(=O)Cc1c(C)c2ccc(OCc3ccc(F)cc3)cc2oc1=O`, “inactive”; to `O=C1SCCC1NC(=O)C(Sc1ccccc1)c1ccccc1` (stereo not drawn), “inactive”. On to `O=C(NCc1ccc(F)cc1)NC1CC1`, for which the Potency result is “inactive”. For the compound `COc1ccc(NC(=O)Cn2cc(C(=O)c3ccncc3)c(=O)c3cc(C)ccc32)cc1Cl`, the Potency entry is “inactive”. The result for `O=C(O)CC(NC(=O)Cc1cccc(F)c1)c1ccc(F)cc1` (stereo not drawn) reads “inactive”; that for `CC(C)c1ccc2c(c1)c(SC(C)(C)C)c(CC(C)(C)C(=O)O)n2Cc1ccc(Cl)cc1`, 79.4 µM (active). The result for `Cc1[nH]nc2c1C(c1cccc(OCc3ccc(Cl)cc3)c1)C(C#N)=C(N)O2` (stereo not drawn) reads “inactive”; that for `Cc1n[nH]c(=O)c2c(NC(=O)CSc3nnc(C4CC4)n3Cc3ccccc3)oc(C)c12`, “inactive”.

For the compound `O=C(Nc1ccc(C(F)(F)C(F)(F)C(F)(F)F)oc1=O)c1ccccc1`, the Potency entry was “inactive”.

`CN(CCOC(=O)c1cccs1)Cc1ccccc1`: the Potency entry was “inactive”. For the compound `Cc1cccc2c(=O)c(-c3ccccc3)c(NC(=O)c3ccc([N+](=O)[O-])cc3)oc12`, the Potency result is “inactive”. To `COC(=O)Cc1c(C)c2ccc(OCc3cccc(Cl)c3)cc2oc1=O` belongs “inactive”.

For the compound `CCOc1ccc(C(=O)Nc2cc(C(F)(F)F)ccc2Cl)cc1Cl`, the Potency entry is “inactive”.

Take `O=C(CCCCC(=O)OCC(=O)c1ccc(Br)cc1)OCC(=O)c1ccc(Br)cc1`: the Potency entry was “inactive”.

In the case of `Cn1c(=O)n(Cc2ccccc2)c(=O)c2c1nc(NCc1ccccc1)n2Cc1ccccc1`, the Potency entry was “inactive”.

Turning to `CC1CCc2cc(F)ccc2N1C(=O)C1(C)CC1(Br)Br` (stereo not drawn), the Potency entry is “inactive”.

On to `COc1ccccc1CN1CCC(CNC(=O)c2cnn(-c3cccc(Cl)c3)c2C2CCN(C(=O)OC(C)(C)C)CC2)CC1`, for which the Potency was 44.7 µM (active). To `O=C1CCCc2nccc(-c3ccc(Cl)cc3)c21` belongs “inactive”; to `CC(C)(C)OC(=O)N1CCC(c2c(C(=O)N3CCN(c4cccc(Cl)c4)CC3)cnn2-c2cccc(Cl)c2)CC1`, “inactive”; to `CCC/C=N/NC(=O)c1ccc(C)cc1C`, “inactive”. To `Cc1cccc(C)c1-n1ncc(C(=O)NCCCN2CCCCC2)c1C1CCN(C(=O)OC(C)(C)C)CC1` belongs “inactive”. Turning to `Cc1cc2c(cc1C)NC(CC(=O)Nc1ccc(C(F)(F)F)cc1)C(=O)N2` (stereo not drawn), the Potency result is “inactive”. Turning to `N#C/C(=C/c1cccc([N+](=O)[O-])c1)c1ccc(C(F)(F)F)cn1`, the Potency entry is “inactive”. To `COc1ccccc1Nc1c2c(nc3ccc(NC(=O)/C=C/c4cc(OC)c(OC)c(OC)c4)cc13)CCCC2` belongs 44.7 µM (active); to `COc1ccc(C(=O)/C(C#N)=C\c2ccccc2C(F)(F)F)cc1`, “inactive”. As for `COc1ccc(Cn2cc(C(=O)c3ccc(C)cc3)c(=O)c3cc(OC)c(OC)cc32)cc1`, the Potency is 44.7 µM (active). With `O=C(NCCc1ccc(C(F)(F)F)cc1)c1ccccn1`, the Potency entry was “inactive”. Consider `CC(C)c1ccc(Cn2c(COc3ccccc3)nc3ccccc32)cc1`, for which the Potency entry is “inactive”.

For `CC(=O)N1CCC(C(=O)Nc2ccc(Br)cc2)CC1`, the Potency entry was “inactive”. For `Cc1ccccc1NC(=O)CSC1=C(C#N)C(c2ccccc2F)CC(=O)N1` (stereo not drawn), the Potency result was “inactive”.
